Assay results as given in PubChem BioAssay (Tox21).
Results filed as inconclusive are left out. Where a call stands in place of a potency, no number is given. Unmarked numbers belong to inactive results. The source made the active and inactive calls. Unless noted, the call rests on the fitted dose curve.

Biological target: Progesterone receptor (Homo sapiens) (UniProt P06401)
Assay: qHTS assay to identify small molecule antagonists of the progesterone receptor (PR) signaling pathway (AID 1346795; active means well fitted inhibition curve with a large enough effect in the signal ratio in the repeat runs, not every such curve was filed as active; the % refers to the signal ratio)
Settings: PR-UAS-bla HEK293T, beta-lactamase FRET ratio, 16 h; series mostly up to 92.4 µM
How it was run: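 Antagonist mode: compounds tested against 1 nM (final) promegestone stimulation in HEK293T cells expressing PR-UAS-bla reporter, 16 hr at 37C, 5% CO2; beta-lactamase activity detected via B/G FRET substrate after 2 hr at room temperature.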

Progesterone receptor (Homo sapiens), sequence (P06401 whole entry, looked up): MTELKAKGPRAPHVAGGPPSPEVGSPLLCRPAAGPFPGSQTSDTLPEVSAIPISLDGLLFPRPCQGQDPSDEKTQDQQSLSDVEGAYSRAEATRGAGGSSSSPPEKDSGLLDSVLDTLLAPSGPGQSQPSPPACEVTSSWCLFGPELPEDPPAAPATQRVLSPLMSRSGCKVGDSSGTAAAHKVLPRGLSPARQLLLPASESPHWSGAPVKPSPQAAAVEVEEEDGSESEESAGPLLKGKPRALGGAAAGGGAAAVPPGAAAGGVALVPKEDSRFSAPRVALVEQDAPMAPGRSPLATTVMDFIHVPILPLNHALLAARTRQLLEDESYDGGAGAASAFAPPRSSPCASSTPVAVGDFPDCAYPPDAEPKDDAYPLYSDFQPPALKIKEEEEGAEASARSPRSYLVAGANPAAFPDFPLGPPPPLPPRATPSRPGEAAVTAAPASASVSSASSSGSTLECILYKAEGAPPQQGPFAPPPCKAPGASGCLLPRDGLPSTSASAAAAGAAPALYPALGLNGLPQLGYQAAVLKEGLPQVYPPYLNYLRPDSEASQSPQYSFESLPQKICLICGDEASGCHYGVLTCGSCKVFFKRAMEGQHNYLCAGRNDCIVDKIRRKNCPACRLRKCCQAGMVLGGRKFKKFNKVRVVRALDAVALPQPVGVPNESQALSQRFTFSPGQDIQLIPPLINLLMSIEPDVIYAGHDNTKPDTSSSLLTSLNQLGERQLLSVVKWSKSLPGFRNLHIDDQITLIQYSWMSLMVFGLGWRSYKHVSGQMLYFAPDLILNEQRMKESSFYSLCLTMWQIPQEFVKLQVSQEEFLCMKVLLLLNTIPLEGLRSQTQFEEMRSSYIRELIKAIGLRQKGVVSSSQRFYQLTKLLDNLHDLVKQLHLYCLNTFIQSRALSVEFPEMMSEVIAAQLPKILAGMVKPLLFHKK

Row | Structure (SMILES) | Potency | activity change, negative = inhibition
1 | C[C@@H](O)C(=O)O | inactive | 
2 | CC1c2ccccc2CN1NC(=O)c1ccc(Cl)c(S(N)(=O)=O)c1 (centres undefined) | inactive | 
3 | O=C1CCC(=O)N1Cl | inactive | 
4 | C/C(CC(C)C)=N\O | inactive | 
5 | CCC(C)C(=O)OCCc1ccccc1 (centres undefined) | inactive | 
6 | CCOc1ccccc1OCC1CNCCO1 (centres undefined) | inactive | 
7 | COC(=O)c1cccc(Cl)c1 | inactive | 
8 | Cc1ccc2c(c1)C(=O)c1ccccc1C2=O | inactive | 
9 | Cc1cc(C)c(C(=O)O)c(C)c1 | inactive | 
10 | CCCSSCCC | inactive | 
11 | CC1(C)Cc2cccc(N)c2O1 | inactive | 
12 | C=CCN1C[C@H](C(=O)N(CCCN(C)C)C(=O)NCC)C[C@@H]2c3cccc4[nH]cc(c34)C[C@H]21 | inactive | 
13 | O=C[O][Al]([O]C=O)[O]C=O | inactive | 
14 | CC1CC(=O)CC(C)(C)C1 (centres undefined) | inactive | 
15 | C[C@H]1[C@@H](c2ccccc2)NC(=O)N1C | inactive | 
16 | CC(=O)OC1CCCCC1C(C)(C)C (centres undefined) | inactive | 

Row | Structure (SMILES) | Potency | activity change, negative = inhibition
17 | O=C(O)[C@H](O)c1ccccc1 | inactive | 
18 | COC(=O)CCCCC(=O)O | inactive | 
19 | C=CCSSCCC | inactive | 
20 | CO/N=C(/C(=O)N[C@@H]1C(=O)N2C(C(=O)[O-])=C(C[n+]3ccn4ncccc43)CS[C@H]12)c1nsc(N)n1 | inactive | 
21 | CC12CCC(C1)C(C)(C)C2O (centres undefined) | inactive | 
22 | C/C=C(\C)C(C)=O | inactive | 
23 | CN(C)CCN(C)CCO | inactive | 
24 | C[C@]12CCC(=O)C=C1CC[C@H]1[C@@H]3CC[C@](O)(C(=O)CO)[C@@]3(C)C[C@H](O)[C@@]12F | inactive | 
25 | CC1OCCC1=O (centres undefined) | inactive | 
26 | CCCC(=O)OC/C=C(\C)CCC=C(C)C | inactive | 
27 | C=CCCCCCCCCC(=O)OCCCC | inactive | 
28 | CN1C[C@@H]2C[C@H]1CN2c1cc2c(cc1F)c(=O)c(C(=O)O)cn2C1CC1 |  | 14.1% [at 18.9 µM]
29 | CCC/C=C(\C=O)CC | inactive | 
30 | CC1(C)CC(OC(=O)CCCCCCCCC(=O)OC2CC(C)(C)NC(C)(C)C2)CC(C)(C)N1 |  | 5.15% [at 18.9 µM]
31 | CC1CCc2c(N3CCC(O)CC3)c(F)cc3c(=O)c(C(=O)O)cn1c23 (centres undefined) | inactive | 

Tested on: not listed separately
Assay: qHTS assay to identify small molecule antagonists of the progesterone receptor (PR) signaling pathway - cell viability counter screen (AID 1346798; active means well fitted cell-killing curve with a large enough effect in the repeat runs; further: nearly all actives have a fitted effect of over 50% in size)
Settings: PR-UAS-bla HEK293T viability, CellTiter-Glo luminescence, 16 h; series mostly up to 92.4 µM
How it was run: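 Counter screen for cytotoxicity: viability of PR-UAS-bla HEK293T cells was measured with CellTiter-Glo luminescence following 16 hr compound exposure in the presence of R5020.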

Row | Structure (SMILES) | outcome | activity change, negative = cytotoxicity
32 | O=C1CCC(=O)N1Cl | inactive | 
33 | C/C(CC(C)C)=N\O | inactive | 
34 | CCC(C)C(=O)OCCc1ccccc1 (centres undefined) | inactive | 
35 | CC(=O)CCC1=C(C)CCCC1(C)C | inactive | 
36 | CCOc1ccccc1OCC1CNCCO1 (centres undefined) | inactive | 
37 | C=C(C)c1cccc(C(C)(C)N=C=O)c1 | inactive | 
38 | Cc1cc(C)c(C(=O)O)c(C)c1 | inactive | 
39 | CCCSSCCC | inactive | 
40 | CC1(C)Cc2cccc(N)c2O1 | inactive | 
41 | C=CCN1C[C@H](C(=O)N(CCCN(C)C)C(=O)NCC)C[C@@H]2c3cccc4[nH]cc(c34)C[C@H]21 | inactive | 
42 | O=C[O][Al]([O]C=O)[O]C=O | inactive | 
43 | CC(C)Nc1ccccc1 | inactive | 
44 | CCCCCCCCCCCCCCC(=O)NC(CO)CCCCCCCCCCCCCC (centres undefined) | inactive | 
45 | C[C@H]1[C@@H](c2ccccc2)NC(=O)N1C | inactive | 
46 | CC(=O)OC1CCCCC1C(C)(C)C (centres undefined) | inactive | 
47 | O=C(O)[C@H](O)c1ccccc1 | inactive | 
48 | COC(=O)CCCCC(=O)O | inactive | 
49 | C=CCSSCCC | inactive | 
50 | CC12CCC(C1)C(C)(C)C2O (centres undefined) | inactive | 
51 | C/C=C(\C)C(C)=O | inactive | 
52 | CN(C)CCN(C)CCO | inactive | 
53 | C[C@]12CCC(=O)C=C1CC[C@H]1[C@@H]3CC[C@](O)(C(=O)CO)[C@@]3(C)C[C@H](O)[C@@]12F | inactive | 
54 | CC1OCCC1=O (centres undefined) | inactive | 
55 | CCCC(=O)OC/C=C(\C)CCC=C(C)C | inactive | 
56 | CCC/C=C(\C=O)CC | inactive | 
57 | CC1(C)CC(OC(=O)CCCCCCCCC(=O)OC2CC(C)(C)NC(C)(C)C2)CC(C)(C)N1 |  | -13.3% [at 18.9 µM]
58 | O=C1OCCO1 | inactive | 
59 | CC1CCc2c(N3CCC(O)CC3)c(F)cc3c(=O)c(C(=O)O)cn1c23 (centres undefined) | inactive | 

Tested on: not listed separately
Assay: qHTS assay to identify small molecule agonists of the progesterone receptor (PR) signaling pathway - cell viability counter screen (AID 1346799); further: nearly all actives have a fitted effect of over 45% in size
Settings: PR-UAS-bla HEK293T viability, CellTiter-Glo luminescence, 16 h; series mostly up to 92.4 µM
How it was run: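 Cells (PR-UAS-bla HEK293T) are plated at 3,000/well in 2% charcoal-stripped FBS medium, rested 6 hr, dosed and incubated 16 hr at 37C. CellTiter-Glo is then added and luminescence measured after 30 min at room temperature.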

Row | Structure (SMILES) | outcome | activity change, negative = cytotoxicity
60 | CC1c2ccccc2CN1NC(=O)c1ccc(Cl)c(S(N)(=O)=O)c1 (centres undefined) | inactive | 
61 | C/C(CC(C)C)=N\O | inactive | 
62 | CCC(C)C(=O)OCCc1ccccc1 (centres undefined) | inactive | 
63 | CC(=O)CCC1=C(C)CCCC1(C)C | inactive | 
64 | CCOc1ccccc1OCC1CNCCO1 (centres undefined) | inactive | 
65 | COC(=O)c1cccc(Cl)c1 | inactive | 
66 | C=C(C)c1cccc(C(C)(C)N=C=O)c1 | inactive | 
67 | Cc1cc(C)c(C(=O)O)c(C)c1 | inactive | 
68 | CCCSSCCC | inactive | 
69 | CC1(C)Cc2cccc(N)c2O1 | inactive | 
70 | O=C[O][Al]([O]C=O)[O]C=O | inactive | 
71 | CC1CC(=O)CC(C)(C)C1 (centres undefined) | inactive | 
72 | CC(C)Nc1ccccc1 | inactive | 
73 | CCCCCCCCCCCCCCC(=O)NC(CO)CCCCCCCCCCCCCC (centres undefined) | inactive | 
74 | CN(C)CCCCl | inactive | 
75 | C[C@H]1[C@@H](c2ccccc2)NC(=O)N1C | inactive | 
76 | CC(=O)OC1CCCCC1C(C)(C)C (centres undefined) | inactive | 
77 | O=C(O)[C@H](O)c1ccccc1 | inactive | 
78 | COC(=O)CCCCC(=O)O | inactive | 
79 | CO/N=C(/C(=O)N[C@@H]1C(=O)N2C(C(=O)[O-])=C(C[n+]3ccn4ncccc43)CS[C@H]12)c1nsc(N)n1 | inactive | 
80 | CC12CCC(C1)C(C)(C)C2O (centres undefined) | inactive | 
81 | C/C=C(\C)C(C)=O | inactive | 
82 | CN(C)CCN(C)CCO | inactive | 
83 | CC1OCCC1=O (centres undefined) | inactive | 
84 | C=CCCCCCCCCC(=O)OCCCC | inactive | 
85 | CN1C[C@@H]2C[C@H]1CN2c1cc2c(cc1F)c(=O)c(C(=O)O)cn2C1CC1 |  | 18.9% [at 19 µM]
86 | CCC/C=C(\C=O)CC | inactive | 
87 | CC1(C)CC(OC(=O)CCCCCCCCC(=O)OC2CC(C)(C)NC(C)(C)C2)CC(C)(C)N1 |  | 0.742% [at 19 µM]
88 | O=C1OCCO1 | inactive | 
89 | CC1CCc2c(N3CCC(O)CC3)c(F)cc3c(=O)c(C(=O)O)cn1c23 (centres undefined) | inactive | 
